ssDAF-12 act: activators of S. stercoralis DAF-12 nuclear receptor; HEK293 ssDAF-12/GRIP1 lit1-tk-luc reporter, luminescence; % of 3 µM dafachronic acid response; AID 652126; hit rate 1% among 370,000; activation, % at 6.8 µM;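 active means activation above the mean over all tested compounds plus 3 SD, cut at about 0.9% in these data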
hgDAF12 agonist: activates the H. glycines DAF-12 receptor ligand-binding domain; HEK293 GAL4-hgDAF12 UAS-luciferase reporter, agonist luminescence; normalized to butyrate control; activation, % at 6.8 µM; hit rate 1.8% among 370,000; AID 687014;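 active means activation above a cutoff set at the mean of all screened compounds plus 3 SD, cut at about 10% in these data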
DAX1 inh-1: NR0B1 (DAX1) inhibition. HEK293 Gal4-DAX1 luciferase reporter, luminescence. inhibition, % at 6.75 µM. hit rate 0.99% among 340,000. AID 504766;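 active means inhibition above the mean over all tested compounds plus 3 SD, cut at about 4.2% in these data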;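 further: inhibition shows as a rise in luminescence from relieved DAX1 repression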
Target sequence (P51843 207-470 limits assumed): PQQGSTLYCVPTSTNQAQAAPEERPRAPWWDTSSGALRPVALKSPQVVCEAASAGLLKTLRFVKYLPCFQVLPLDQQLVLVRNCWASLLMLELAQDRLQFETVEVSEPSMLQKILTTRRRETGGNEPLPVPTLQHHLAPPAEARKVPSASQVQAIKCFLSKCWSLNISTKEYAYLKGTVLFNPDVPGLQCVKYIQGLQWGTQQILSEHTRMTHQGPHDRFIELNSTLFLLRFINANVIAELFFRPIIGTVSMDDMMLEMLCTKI
DAX1 inh-2: DAX1 (NR0B1) inhibition, primary screen. hit rate 1.1% among 370,000. HEK293T StAR-luciferase reporter, SF-1/DAX-1 repression relief. inhibition, % at 6.8 µM. AID 652010;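 active means inhibition above the mean over all tested compounds plus 3 SD, cut at about 3.6% in these data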;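 further: higher inhibition means more luminescence from relief of DAX-1 repression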
hcDAF-12 act: activates DAF-12 receptor from parasite H. contortus; hit rate 1.4% among 370,000; activation, % at 6.8 µM; HEK293 hcDAF-12 lit1-tk-luc reporter, luminescence; 0% DMSO, 100% Δ7-dafachronic acid;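 active means activation above the mean of all tested compounds plus 3 SD, cut at about 5.5% in these data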
LXR ag: activates human LXR-beta, counter-screen for hcDAF-12 agonists; shares compounds with hcDAF-12 act; HEK293 Gal4-LXR tk-luc reporter, luminescence, 24 h; normalized: DMSO 0%, positive control 100%; activation, % at 6.8 µM; 3,400 tested, under 10 active; AID 743027;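 active means mean percent activation of the reporter above a cutoff set as the average over tested compounds plus their standard deviation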
Target sequence (P55055 whole entry, looked up, the tested form may be a part): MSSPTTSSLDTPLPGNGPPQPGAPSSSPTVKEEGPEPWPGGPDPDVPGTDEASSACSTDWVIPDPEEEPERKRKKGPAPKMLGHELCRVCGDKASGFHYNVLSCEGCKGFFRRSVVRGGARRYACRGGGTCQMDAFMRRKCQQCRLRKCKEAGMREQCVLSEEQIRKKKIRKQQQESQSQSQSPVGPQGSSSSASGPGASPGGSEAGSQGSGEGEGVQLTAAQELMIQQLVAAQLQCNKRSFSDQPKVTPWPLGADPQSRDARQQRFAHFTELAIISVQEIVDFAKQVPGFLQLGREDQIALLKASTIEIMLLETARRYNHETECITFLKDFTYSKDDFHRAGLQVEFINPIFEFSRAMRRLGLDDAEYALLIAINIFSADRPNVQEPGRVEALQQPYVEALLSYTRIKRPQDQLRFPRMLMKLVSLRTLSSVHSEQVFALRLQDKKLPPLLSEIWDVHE
hcDAF12 ag: hcDAF-12 agonism, confirmation assay; shares compounds with hcDAF-12 act; HEK293 hcDAF-12 lit1-tk-luc reporter, luminescence; % of Δ7-dafachronic acid response; activation, % at 6.8 µM; hit rate 61% among 3,400;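 active means mean activation across triplicate tests above the threshold derived from the earlier primary screen, cut at about 5.5% in these data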
hgDAF12 conf: hgDAF-12 agonism, confirmation assay; HEK293 GAL4-hgDAF12 luciferase reporter, agonist mode; percent of butyrate response; activation, % at 6.8 µM; shares compounds with hgDAF12 agonist; hit rate 80% among 3,300;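 active means mean activation over triplicate wells above the hit cutoff derived from the earlier primary screen, cut at about 11% in these data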
LXR ag 2: activates human LXR-beta, counter-screen for DAF-12 agonists | AID 743051 | HEK293 Gal4-LXR luciferase reporter, 24 h | 3,300 tested, under 10 active | shares compounds with hgDAF12 agonist | activation, % at 6.8 µM;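 active means mean activation of the triplicate above a set limit carried over from the primary screen, none filed active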
Each line names hits and unclear results; the compound was inactive in the other large screens (follow-up assays come after a bar, where shown). In the library only some 4.1% were active in any assay of this set; here they are far more common.

Cc1cccnc1C(NC(=O)C1CCN(CCCc2ccccc2)CC1)c1ccc(F)cc1 (configuration not stated)	none (no result: DAX1 inh-1)
c1ccc(Nc2nc3ccccc3n3nnnc23)cc1	none
COc1ccc(C(=O)NCCS(=O)(=O)N2CCCCCC2)cc1	none
C=CCN1[C@H](CC(C)C)COc2cccc(N3CCSCC3)c2S1(=O)=O	none (no result: DAX1 inh-1)
c1cncc(-c2nc(-c3ccco3)cs2)c1	none
Cc1ccc(-c2cc(-c3cccs3)[nH]n2)c(O)c1	ssDAF-12 act 2.3, hgDAF12 agonist 19, DAX1 inh-2 4.3, hcDAF-12 act 19 | LXR ag inactive | hcDAF12 ag 13 | hgDAF12 conf 21 | LXR ag 2 inactive
Cc1ccn2cc(-c3ccc(Br)cc3)nc2c1	hgDAF12 agonist 14, DAX1 inh-2 3.7, hcDAF-12 act 12 | LXR ag inactive | hcDAF12 ag 8.4 | hgDAF12 conf 13 | LXR ag 2 inactive
O=C(Nc1ccccn1)c1cccc(S(=O)(=O)N2CCCc3ccccc32)c1	none
CC(NS(=O)(=O)/C=C/c1ccccc1)C(=O)NCCc1ccc(S(N)(=O)=O)cc1 (configuration not stated)	none
NC(=O)c1c(NC(=O)c2ccc(F)cc2)sc2c1CCC2	ssDAF-12 act 2.0, hgDAF12 agonist 15, hcDAF-12 act 13 | LXR ag inactive | hcDAF12 ag 12 | hgDAF12 conf 20 | LXR ag 2 inactive
Cc1cccc(Nc2nc(-c3ccc(F)cc3)cs2)n1	ssDAF-12 act 2.8, hgDAF12 agonist 16, DAX1 inh-1 9.3, hcDAF-12 act 13 | LXR ag inactive | hcDAF12 ag 9.6 | hgDAF12 conf 18 | LXR ag 2 inactive
N#Cc1cc(F)cc(OC[C@@H](O)CN2CCC(C(O)(c3ccccc3)c3ccccc3)CC2)c1	none (no result: DAX1 inh-1)
Fc1cc(F)c(NC(=S)N2CCOCC2)c(F)c1	none
CC(C)(C)c1cc[n+](/C(C(=S)Nc2ccccc2F)=C(/[O-])c2ccc3c(c2)OCCO3)cc1	hgDAF12 agonist 14, hcDAF-12 act 6.8 | LXR ag inactive | hcDAF12 ag 7.3 | hgDAF12 conf inactive | LXR ag 2 inactive
Cc1ccc2nc3sc(C(=O)NCc4ccco4)c(N)c3cc2c1	hgDAF12 agonist 13, DAX1 inh-2 4.3, hcDAF-12 act 8.1 | LXR ag inactive | hcDAF12 ag inactive | hgDAF12 conf 20 | LXR ag 2 inactive
CSc1nc2ccc(NC(=O)c3ccccn3)cc2s1	ssDAF-12 act 1.3, hgDAF12 agonist 16, DAX1 inh-2 3.9, hcDAF-12 act 10 | LXR ag inactive | hcDAF12 ag 7.8 | hgDAF12 conf 17 | LXR ag 2 inactive
CC[C@]12C(=O)N(C)C[C@H]([C@@H]3C(=O)N(C)C(=O)[C@@H]31)N2C(=O)c1ccc(Cl)c(Cl)c1	none (no result: ssDAF-12 act, hgDAF12 agonist, DAX1 inh-2, hcDAF-12 act)
CCc1ccc(NC(=O)c2cc(C(C)C)on2)cc1	hgDAF12 agonist 15, hcDAF-12 act 7.1 | LXR ag inactive | hcDAF12 ag 6.0 | hgDAF12 conf 19 | LXR ag 2 inactive
CCOc1ccccc1N1CC(C(=O)NNC(=O)c2cc(OC)c(OC)c(OC)c2)CC1=O (configuration not stated)	none
Cc1ccnc(Nc2nc(-c3ccccc3)cs2)c1	hgDAF12 agonist 15, hcDAF-12 act 7.8 | LXR ag inactive | hcDAF12 ag 5.9 | hgDAF12 conf 15 | LXR ag 2 inactive
O=S(=O)(c1ccccc1)N1CCN(CC2CC3C=CC2C3)CC1 (configuration not stated)	none
COc1ccccc1-c1nnc(Nc2nc3c(OC)cccc3s2)o1	none
COc1ccc(-c2csc(Nc3cccc(C)n3)n2)cc1	ssDAF-12 act 1.0, hgDAF12 agonist 14, DAX1 inh-1 8.7, hcDAF-12 act 6.8 | LXR ag inactive | hcDAF12 ag inactive | hgDAF12 conf 19 | LXR ag 2 inactive
O=C(O[C@H]1CC[C@@]23CCCN2C(=O)CCC[C@H]3C1)N1CCN(c2ccccc2)CC1	none (no result: DAX1 inh-1, DAX1 inh-2)
Cn1c(=N)n(CC(=O)O)c2ccccc21	none
O=C(Nc1cccc(Cl)c1)c1cnn2cccnc12	hgDAF12 agonist 17, hcDAF-12 act 7.7 | LXR ag inactive | hcDAF12 ag 7.5 | hgDAF12 conf 14 | LXR ag 2 inactive
O=C(NCCc1c[nH]c2ccccc12)c1ccc2c(c1)OCO2	ssDAF-12 act 1.3, hgDAF12 agonist 15, hcDAF-12 act 11 | LXR ag inactive | hcDAF12 ag 9.8 | hgDAF12 conf 18 | LXR ag 2 inactive
Cc1ccc(Nc2nc(-c3ccc(F)cc3)cs2)nc1	ssDAF-12 act 2.7, hgDAF12 agonist 14, DAX1 inh-1 6.4, hcDAF-12 act 18 | LXR ag inactive | hcDAF12 ag 11 | hgDAF12 conf 18 | LXR ag 2 inactive
Fc1ccc(-c2csc(Nc3ccccn3)n2)cc1	ssDAF-12 act 4.3, hgDAF12 agonist 20, hcDAF-12 act 21 | LXR ag inactive | hcDAF12 ag 16 | hgDAF12 conf 26 | LXR ag 2 inactive
COC(=O)[C@@H](Cc1c[nH]c2ccccc12)NC(=O)c1ccc2c(c1)OCO2	ssDAF-12 act 3.2, hgDAF12 agonist 16, hcDAF-12 act 13 | LXR ag inactive | hcDAF12 ag 7.9 | hgDAF12 conf 18 | LXR ag 2 inactive
Cc1ccc(OCc2cc(C(=O)N3CCN(C)C[C@@H]3c3ccccc3)no2)cc1C	none
Cc1ccc(NC(=O)c2cc(NC(=O)c3ccco3)ccc2N2CCOCC2)cc1Cl	none
Oc1ccc(-c2csc(Nc3ncccn3)n2)cc1	hgDAF12 agonist 18, hcDAF-12 act 7.0 | LXR ag inactive | hcDAF12 ag 8.4 | hgDAF12 conf inactive | LXR ag 2 inactive
CC(C)c1nc(N(C)S(C)(=O)=O)nc(-c2ccc(F)cc2)c1/C=C/[C@H](O)C[C@@H](O)CC(=O)O	none (no result: DAX1 inh-1)
COc1ccc(-c2csc(Nc3cccc(C)n3)n2)cc1C	hgDAF12 agonist 14, hcDAF-12 act 6.7 | LXR ag inactive | hcDAF12 ag 6.0 | hgDAF12 conf 17 | LXR ag 2 inactive
O=C1CC2c3cc(-c4cc5ccccc5o4)ccc3CCN2C(=O)CN1Cc1ccccc1 (configuration not stated)	none (no result: DAX1 inh-1)
CC(C)Cc1cc(C(=O)Nc2cccc(O)c2)no1	hgDAF12 agonist 18, hcDAF-12 act 8.4 | LXR ag inactive | hcDAF12 ag 6.5 | hgDAF12 conf 19 | LXR ag 2 inactive
COc1ccc(-c2nnn(CC(=O)N(CCCN3CCOCC3)C(C(=O)NC3CCCC3)c3ccc(C)o3)n2)cc1 (configuration not stated)	none
Cc1nc2ccc(NC(=O)c3cc(Cl)ccn3)cc2s1	hgDAF12 agonist 16, hcDAF-12 act 7.0 | LXR ag inactive | hcDAF12 ag 5.8 | hgDAF12 conf 15 | LXR ag 2 inactive
